This is part of a sample that, as a whole, favours compounds with a hit. Of some 79,000 tested, about 15% had one in any assay. A number with no mark means an inactive call. Activity calls are given as the source filed them. No stated cut-off is given here; in the data, active means growth inhibition above about 70%; inactive means the rest.
Columns and labels:
[1] = NCI Yeast Anticancer Drug Screen. Data for the rad50 strain (AID 155);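 further: 0% = growth of vehicle-only cultures of the same strain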; conditions: S. cerevisiae rad50 strain growth inhibition; at 50.0 µM; hits give high values
Summary of the method: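 Growth of the mutant yeast was measured after compound exposure and referenced to vehicle-treated cultures.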

[2] = NCI Yeast Anticancer Drug Screen. Data for the mec2-1 strain (AID 157); conditions: S. cerevisiae mec2-1 strain, at 50.0 µM, hits give high values
Summary of the method: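 Growth inhibition is read against vehicle-treated controls after compound exposure of the mec2-1 yeast strain, which is defective in DNA damage repair or cell cycle control.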

[3] = NCI Yeast Anticancer Drug Screen. Data for the sgs1 mgt1 strain (AID 161);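 further: 0% = growth of cultures given vehicle only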; conditions: S. cerevisiae sgs1 mgt1 strain, at 50.0 µM, hits give high values
Summary of the method: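 Growth of a repair-deficient yeast mutant was monitored after compound treatment and expressed as inhibition relative to vehicle-treated cultures.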

[4] = NCI Yeast Anticancer Drug Screen. Data for the cln2 rad14 strain (AID 165);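 further: 0% = growth equal to vehicle treated cultures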; conditions: S. cerevisiae cln2 rad14 strain, at 50.0 µM, hits give high values
Summary of the method: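 Growth inhibition, relative to vehicle-treated controls, is the read-out. The test organism is a yeast strain with defined genetic alterations, cln2 rad14.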

[5] = NCI Yeast Anticancer Drug Screen. Data for the bub3 strain (AID 167); conditions: S. cerevisiae bub3 mutant strain, at 50.0 µM, hits give high values
Summary of the method: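 Whole-cell yeast assay. The mutant strain was incubated with compounds, and growth inhibition was determined by comparison with vehicle-treated cells.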

[6] = NCI Yeast Anticancer Drug Screen. Data for the mlh1 rad18 strain (AID 175); conditions: S. cerevisiae mlh1 rad18 strain growth inhibition; at 50.0 µM; hits give high values
Summary of the method: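 Cells of a genetically altered yeast strain, deficient in DNA damage repair, were treated with compound. Their growth was then compared with that of vehicle-treated cultures to give inhibition.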

Row | SMILES | growth inhibition [1] | growth inhibition [2] | growth inhibition [3] | growth inhibition [4] | growth inhibition [5] | growth inhibition [6]
1 | C=C(C)[N+]([O-])=NC | -6.75% | 3.5% | -2.8% | 30.1% | -10.8% | 0.75%
2 | C=C1C2CC(OC(C)=O)C3(C)C(c4ccoc4)OC(=O)[C@@H](O)[C@]13OC1C[C@H](OC(C)=O)C(C)(C)[C@H](C(O)C(=O)OC)[C@]12C (stereo not given in full) | -11.8% | -34.4% | 2.4% | 3.45% | -8.1% | 0.25%
3 | O=C(NC(Cc1ccccc1)C(=O)NC(Cc1c[nH]c2ccccc12)C(=O)O)OCc1ccccc1 (stereo not given) | 1.9% | 7.45% | -3.95% | -7.3% | -3.55% | 12.2%
4 | O=C1Nc2cc([N+](=O)[O-])c(Br)cc2C1=O | 22.1% | 27.4% | 0.7% | 14.9% | 5.8% | 12.1%
5 | COC(=O)C(C(Br)C(=O)c1ccccc1)C(c1ccccc1)[N+](=O)[O-] (stereo not given) | 68.7% | 85.3% (active) | 54.1% | 2.3% | 85.9% (active) | 94.5% (active)
6 | Cc1ccc(/C(=C/CN2CC3CCC(CC3)C2)c2ccccc2)cc1 | -1.15% | -4.5% | 11.9% | -14.3% | 10.4% | -13.8%
7 | COc1cc2c(cc1OC)C(C(CBr)CBr)N(C1CCCC1)CC2 (stereo not given) | -8.2% | -15.3% | 13.6% | -19.9% | -12.4% | 11.6%
8 | Cc1ccc(S(=O)OCC23CC4CC(CC(C4)C2)C3)cc1 (stereo not given) | 17.5% | 1.6% | -1.05% | 17.5% | -5.55% | -30.6%
9 | O=C(N/N=C/c1ccc(Cl)cc1)c1cc(-c2ccccc2)nc2ccccc12 | 5.95% | 22.3% | 17.4% | 21.7% | 2% | -5.7%
10 | NCCN.O=C([O-])CN1CCOCC1.[OH-].[Pt+4] | 8.9% | -5.25% | -29.9% | -17.9% | -13.7% | -19.9%
11 | C=C(C)C1CCC2(C)CC3C(=C)CC(O)C(O)C3(C)CCC12 (stereo not given) | 48.2% | 88.8% (active) | 90.8% (active) | 90% (active) | 90.2% (active) | 89.5% (active)
12 | Oc1ccc2ccccc2c1CNC1CCCCC1 | -9.05% | -18.9% | -9.05% | -26.1% | 29.7% | -26.6%
13 | O=C(NNc1ccccc1)NNc1ccccc1 (tested in a mixture with another compound) | 11.1% | -0.45% | -0.9% | 23.8% | -12.2% | 1.65%
14 | CCOC(=O)CC1NC(=O)CNC1=O (stereo not given) | -9.2% | 2.1% | 5.3% | -5% | -1.65% | -13.2%
15 | O=C(NCC(C(=O)OCc1ccccc1)C(=O)OCc1ccccc1)OCc1ccccc1 | -8.9% | -13.8% | 1.55% | -14.1% | -24.4% | -12.3%
16 | Cc1cc(C)c(/C=C\C(=O)c2ccccc2)c(C)c1 | 9.75% | -7.65% | -4.3% | -37.9% | 6.15% | -15.5%
17 | COc1ccc(-c2cc(-c3ccccc3)nc(-c3cccc([N+](=O)[O-])c3)c2)cc1 | -1.6% | -4.4% | 11.4% | -3.75% | 21.2% | 18.4%
18 | CCCCC(SC(CC)(CC)C(N)=O)C(N)=O (stereo not given) | 8% | -6.5% | 6.55% | -28.9% | 8.7% | -5.6%
19 | c1ccc(-c2cc(-c3ccccc3)c3ccc4c(-c5ccccc5)cc(-c5ccccc5)c5ccc2c3c54)cc1 | -43% | -17.4% | -14.3% | 11.6% | -18.9% | -26.2%
20 | COc1ccc(/C=N/NC(=O)c2ccc(N)cc2)c(OC)c1 | 5.7% | 9.4% | 10% | -0.9% | 14.2% | 13%

Row | SMILES | growth inhibition [1] | growth inhibition [2] | growth inhibition [3] | growth inhibition [4] | growth inhibition [5] | growth inhibition [6]
21 | CC[n+]1cc([N+](=O)[O-])ccc1Cl | 17.5% | 14.5% | 13.6% | 15.9% | 12.4% | 20.2%
22 | CCCCCCCCCCCCCCCCCCCCCCCCSC(=N)N | 10.6% | 0.15% | 16.5% | 26.4% | -6.15% | 12.9%
23 | CCc1[nH]nc(-c2n[nH]c(CC)c2C)c1C | -66.8% | -24.9% | -20.1% | -26.4% | -13.7% | -9.3%
24 | CCOC(=O)NN(C/C(Cl)=C/Cl)C/C(Cl)=C/Cl | -2% | -0.95% | 0.4% | -46.8% | 7.35% | -5.55%
25 | CCNC(=O)NCc1cccc2ccccc12 | -0.05% | -8.15% | -7.15% | -74.2% | 5.15% | -1.6%
26 | CCCCC(CC)(CO)CCC (stereo not given) | -8.75% | -19% | -13.7% | 2.55% | -9.45% | 4%
27 | CS(=O)(=O)OCCCCOS(C)(=O)=O | -9.5% | -23.9% | 8.55% | 2% | 12.1% | 0.05%
28 | CCc1[nH]c2ccc(C)cc2c1C(=O)c1cccnc1 | 5.3% | -0.15% | 16.4% | 7.2% | 21.3% | 7.6%
29 | Clc1cccc(-c2nnc(-c3nn(-c4ccccc4)c4nc5ccccc5nc34)o2)c1 | -16.4% | -31.3% | -47.2% | 6.1% | -17.1% | -10.8%
30 | Fc1ccc2c(c1)Nc1ccccc1S2 | -6.1% | -1.95% | 7.65% | -8.85% | -16% | -14.6%
31 | N#CC(C#N)=C1CCNCC1 | -12.8% | -5.5% | -6.3% | -8.35% | 3.65% | 0.9%
32 | O=C1N(Cl)C2C(N1Cl)N(Cl)C(=O)N2Cl (stereo not given) | 5.35% | -9.55% | -18.4% | -2.9% | 2.95% | -12.6%
33 | O=C(NC/C=C/Br)NC1CCNc2ccccc21 (stereo not given) | -14.2% | -27.4% | 22.1% | 28.6% | 20.2% | 23%
34 | Cc1ccc(S(=O)(=O)N2CCCSCCN(S(=O)(=O)c3ccc(C)cc3)CCCSCC2)cc1 | -0.25% | -32.5% | -30.2% | -9.4% | -28.6% | -24.4%
35 | CN(C)CCCN1c2ccccc2Sc2ccc3ccccc3c21 | -0.35% | -3.45% | -43% | -25.9% | 8.95% | 14.8%
36 | COc1cc2c3c(c1OC)-c1[nH]c4ccccc4c1C1CCCN(CC2)C31 (stereo not given) | -54.9% | -19.9% | -20.4% | -29.9% | -16.4% | -11.7%
37 | C#CCN1CCCC1 | -9.4% | -4.35% | -11% | 22.1% | 27.7% | 10.2%
38 | CCOP(=O)(Cc1c(C)cc(Br)c2ccccc12)OCC | -2.85% | -13.8% | -0.95% | -32.2% | 5.45% | -9.35%
39 | Cc1ccc(O)c(C(=O)C[n+]2ccccc2)c1 | -12.8% | -9.65% | -1.25% | 1.2% | 0.1% | -0.55%
40 | COc1ccc(Cl)cc1NC(=O)c1cccc([N+](=O)[O-])c1O | -14.9% | 8.95% | 1.75% | -8.55% | 8.65% | -78.4%

— PubChem BioAssay (NCI)
